A word on the inhibition: it is the relative decrease from the control value, in per cent.

Test [1] addresses Sphingosine kinase 1 (Homo sapiens) (UniProt Q9NYA1). Conditions: at 1 µM.
For test [2], the target named is T1, Sphingosine kinase 2 (Homo sapiens) (UniProt Q9NRA0).
T1 sequence (whole entry): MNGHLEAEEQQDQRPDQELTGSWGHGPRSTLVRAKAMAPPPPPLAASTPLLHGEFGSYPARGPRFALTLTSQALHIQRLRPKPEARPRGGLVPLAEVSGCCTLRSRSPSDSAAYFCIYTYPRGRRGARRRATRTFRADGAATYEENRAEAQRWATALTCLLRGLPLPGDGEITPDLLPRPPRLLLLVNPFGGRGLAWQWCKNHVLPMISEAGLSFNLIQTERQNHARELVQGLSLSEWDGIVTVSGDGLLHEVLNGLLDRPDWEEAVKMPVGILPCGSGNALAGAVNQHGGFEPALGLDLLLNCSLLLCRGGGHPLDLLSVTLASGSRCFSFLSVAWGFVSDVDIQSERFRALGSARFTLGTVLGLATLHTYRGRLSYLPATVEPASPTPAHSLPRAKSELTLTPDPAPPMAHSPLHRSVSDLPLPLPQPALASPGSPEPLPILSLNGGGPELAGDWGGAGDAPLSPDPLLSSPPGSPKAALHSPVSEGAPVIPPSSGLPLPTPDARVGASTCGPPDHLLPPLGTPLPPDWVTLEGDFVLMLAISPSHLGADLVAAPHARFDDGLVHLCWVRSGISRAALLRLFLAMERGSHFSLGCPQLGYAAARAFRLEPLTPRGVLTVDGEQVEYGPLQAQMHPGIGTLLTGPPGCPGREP
Conditions: at 0.1 µM.

Test [3] addresses T1, Sphingosine kinase 2 (Homo sapiens). Conditions: at 1 µM.
Test [4] concerns the target Casein kinase II subunit alpha (Homo sapiens) (UniProt P68400). Conditions: at 0.1 µM.
Test [5] shares this target. Conditions: at 1 µM.
Test [6] deals with T2, Inhibitor of nuclear factor kappa-B kinase subunit alpha (Homo sapiens) (UniProt O15111).
T2 sequence (whole entry): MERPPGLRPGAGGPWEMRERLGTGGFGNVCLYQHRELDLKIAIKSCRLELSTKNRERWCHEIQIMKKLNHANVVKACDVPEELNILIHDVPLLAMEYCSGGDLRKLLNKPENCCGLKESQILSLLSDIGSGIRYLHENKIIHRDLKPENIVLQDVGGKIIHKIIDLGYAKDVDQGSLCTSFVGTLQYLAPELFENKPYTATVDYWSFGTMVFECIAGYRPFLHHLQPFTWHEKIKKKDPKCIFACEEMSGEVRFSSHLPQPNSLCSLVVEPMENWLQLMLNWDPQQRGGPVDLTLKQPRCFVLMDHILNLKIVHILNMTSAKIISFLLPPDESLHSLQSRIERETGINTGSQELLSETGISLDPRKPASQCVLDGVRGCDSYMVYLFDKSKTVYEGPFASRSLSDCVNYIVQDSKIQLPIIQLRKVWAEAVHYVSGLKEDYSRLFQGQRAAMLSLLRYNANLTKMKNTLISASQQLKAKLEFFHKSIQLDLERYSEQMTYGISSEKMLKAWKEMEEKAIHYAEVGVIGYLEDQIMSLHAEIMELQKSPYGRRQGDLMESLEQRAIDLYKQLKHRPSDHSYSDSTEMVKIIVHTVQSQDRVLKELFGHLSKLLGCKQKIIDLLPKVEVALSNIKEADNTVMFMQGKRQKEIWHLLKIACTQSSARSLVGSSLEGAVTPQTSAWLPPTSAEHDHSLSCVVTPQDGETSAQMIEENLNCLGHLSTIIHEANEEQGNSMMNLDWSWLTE
Conditions: at 0.1 µM.

Test [7] addresses T2, Inhibitor of nuclear factor kappa-B kinase subunit alpha (Homo sapiens). Conditions: at 1 µM.
Test [8] has as its target T3, Inhibitor of nuclear factor kappa-B kinase subunit beta (Homo sapiens) (UniProt O14920).
T3 sequence (whole entry): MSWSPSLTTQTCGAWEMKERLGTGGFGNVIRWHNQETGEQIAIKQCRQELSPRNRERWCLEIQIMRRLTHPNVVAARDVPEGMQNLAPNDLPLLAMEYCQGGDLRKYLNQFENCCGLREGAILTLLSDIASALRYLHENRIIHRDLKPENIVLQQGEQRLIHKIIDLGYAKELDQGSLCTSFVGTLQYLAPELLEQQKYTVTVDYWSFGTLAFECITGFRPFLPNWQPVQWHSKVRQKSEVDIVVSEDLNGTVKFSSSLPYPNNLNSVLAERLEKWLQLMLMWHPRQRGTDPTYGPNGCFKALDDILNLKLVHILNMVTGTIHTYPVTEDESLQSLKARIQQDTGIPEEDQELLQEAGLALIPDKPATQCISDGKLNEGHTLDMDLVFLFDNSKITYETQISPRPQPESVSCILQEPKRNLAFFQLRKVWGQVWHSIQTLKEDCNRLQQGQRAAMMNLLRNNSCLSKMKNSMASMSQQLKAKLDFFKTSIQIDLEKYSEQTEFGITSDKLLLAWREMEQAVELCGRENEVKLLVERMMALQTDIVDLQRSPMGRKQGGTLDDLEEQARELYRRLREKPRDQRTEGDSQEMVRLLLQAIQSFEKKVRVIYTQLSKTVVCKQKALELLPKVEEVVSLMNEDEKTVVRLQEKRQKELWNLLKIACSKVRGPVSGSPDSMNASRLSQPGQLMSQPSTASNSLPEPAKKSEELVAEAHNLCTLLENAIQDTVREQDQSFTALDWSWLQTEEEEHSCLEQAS
To be noted: at 0.1 µM.

Test [9] has as its target T3, Inhibitor of nuclear factor kappa-B kinase subunit beta (Homo sapiens). To be noted: at 1 µM.
Test [10] addresses T4, Inhibitor of nuclear factor kappa-B kinase subunit epsilon (Homo sapiens) (UniProt Q14164).
T4 sequence (whole entry): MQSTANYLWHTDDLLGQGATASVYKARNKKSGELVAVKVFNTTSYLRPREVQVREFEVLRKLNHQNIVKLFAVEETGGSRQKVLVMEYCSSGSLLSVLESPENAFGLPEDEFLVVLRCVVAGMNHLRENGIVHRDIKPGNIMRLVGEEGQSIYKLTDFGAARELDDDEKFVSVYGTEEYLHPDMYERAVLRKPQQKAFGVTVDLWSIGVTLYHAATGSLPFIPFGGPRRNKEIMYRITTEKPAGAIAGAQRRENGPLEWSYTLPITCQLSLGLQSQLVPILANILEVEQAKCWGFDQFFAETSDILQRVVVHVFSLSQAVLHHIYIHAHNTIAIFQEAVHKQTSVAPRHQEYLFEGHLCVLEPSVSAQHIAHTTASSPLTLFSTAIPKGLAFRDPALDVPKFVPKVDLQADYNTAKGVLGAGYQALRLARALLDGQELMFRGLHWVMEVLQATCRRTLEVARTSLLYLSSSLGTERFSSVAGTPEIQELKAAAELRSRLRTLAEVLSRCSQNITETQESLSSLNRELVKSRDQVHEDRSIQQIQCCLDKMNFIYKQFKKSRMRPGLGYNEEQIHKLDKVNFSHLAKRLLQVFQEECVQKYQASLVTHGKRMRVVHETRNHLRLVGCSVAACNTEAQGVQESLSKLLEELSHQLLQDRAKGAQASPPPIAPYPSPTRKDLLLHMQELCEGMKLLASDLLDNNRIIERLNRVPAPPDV
Conditions: at 0.1 µM.

Test [11] has as its target T4, Inhibitor of nuclear factor kappa-B kinase subunit epsilon (Homo sapiens). To be noted: at 1 µM.
In test [12] the target is T5, Serine/threonine-protein kinase Nek1 (Homo sapiens) (UniProt Q96PY6).
T5 sequence (whole entry): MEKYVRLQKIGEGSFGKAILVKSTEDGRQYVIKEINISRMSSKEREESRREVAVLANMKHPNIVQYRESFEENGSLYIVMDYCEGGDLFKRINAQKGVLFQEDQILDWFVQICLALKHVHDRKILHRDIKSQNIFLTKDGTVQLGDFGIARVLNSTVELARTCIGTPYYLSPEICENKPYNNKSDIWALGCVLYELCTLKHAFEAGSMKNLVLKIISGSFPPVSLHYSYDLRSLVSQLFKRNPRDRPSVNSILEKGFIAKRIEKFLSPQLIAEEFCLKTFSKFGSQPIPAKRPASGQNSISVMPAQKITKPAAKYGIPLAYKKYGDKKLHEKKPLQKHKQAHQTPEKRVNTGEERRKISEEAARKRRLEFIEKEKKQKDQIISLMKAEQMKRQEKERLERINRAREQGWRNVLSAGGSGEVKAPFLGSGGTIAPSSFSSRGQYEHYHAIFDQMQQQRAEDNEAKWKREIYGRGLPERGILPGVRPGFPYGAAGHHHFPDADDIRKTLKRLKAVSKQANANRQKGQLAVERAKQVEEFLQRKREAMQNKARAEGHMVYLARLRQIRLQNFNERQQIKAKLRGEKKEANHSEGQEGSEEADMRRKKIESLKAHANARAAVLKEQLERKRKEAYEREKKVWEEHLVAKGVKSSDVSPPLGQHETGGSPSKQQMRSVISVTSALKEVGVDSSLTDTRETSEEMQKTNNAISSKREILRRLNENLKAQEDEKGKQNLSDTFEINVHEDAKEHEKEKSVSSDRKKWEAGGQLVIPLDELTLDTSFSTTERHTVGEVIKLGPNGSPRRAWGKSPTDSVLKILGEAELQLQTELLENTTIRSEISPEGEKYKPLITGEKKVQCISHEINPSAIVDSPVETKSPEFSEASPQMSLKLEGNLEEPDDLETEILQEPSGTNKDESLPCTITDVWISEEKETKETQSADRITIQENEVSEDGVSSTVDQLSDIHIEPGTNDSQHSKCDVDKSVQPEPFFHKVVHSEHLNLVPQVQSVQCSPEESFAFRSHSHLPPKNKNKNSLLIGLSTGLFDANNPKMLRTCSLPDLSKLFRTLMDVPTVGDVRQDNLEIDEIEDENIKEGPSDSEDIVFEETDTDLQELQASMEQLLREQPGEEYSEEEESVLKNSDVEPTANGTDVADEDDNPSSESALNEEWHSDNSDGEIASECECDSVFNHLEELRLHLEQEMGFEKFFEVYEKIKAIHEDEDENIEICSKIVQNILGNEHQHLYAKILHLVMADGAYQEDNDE
Conditions: at 0.1 µM.

For test [13], the target named is T5, Serine/threonine-protein kinase Nek1 (Homo sapiens). Conditions: at 1 µM.
For test [14], the target named is T6, Serine/threonine-protein kinase Nek2 (Homo sapiens) (UniProt P51955).
T6 sequence (whole entry): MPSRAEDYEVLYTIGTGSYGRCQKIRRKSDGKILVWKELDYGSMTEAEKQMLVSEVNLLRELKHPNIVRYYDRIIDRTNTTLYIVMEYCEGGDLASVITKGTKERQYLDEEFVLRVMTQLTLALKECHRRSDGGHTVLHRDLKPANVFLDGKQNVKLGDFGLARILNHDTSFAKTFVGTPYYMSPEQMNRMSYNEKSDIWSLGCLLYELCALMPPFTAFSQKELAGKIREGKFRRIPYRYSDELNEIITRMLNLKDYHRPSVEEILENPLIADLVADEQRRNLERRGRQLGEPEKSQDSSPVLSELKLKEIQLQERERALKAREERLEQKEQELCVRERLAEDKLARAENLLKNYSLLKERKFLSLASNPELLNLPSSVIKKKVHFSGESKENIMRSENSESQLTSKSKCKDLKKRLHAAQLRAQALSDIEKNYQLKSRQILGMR
To be noted: at 0.1 µM.

Test [15] concerns the target T6, Serine/threonine-protein kinase Nek2 (Homo sapiens). To be noted: at 1 µM.
Test [16] deals with Serine/threonine-protein kinase Nek6 (Homo sapiens) (UniProt Q9HC98). To be noted: at 0.1 µM.
The target is the same in test [17]. To be noted: at 1 µM.
The target of test [18] is Serine/threonine-protein kinase Nek7 (Homo sapiens) (UniProt Q8TDX7). Conditions: at 0.1 µM.
For test [19] the target is unchanged. To be noted: at 1 µM.
For test [20], the target named is T7, Serine/threonine-protein kinase Nek9 (Homo sapiens) (UniProt Q8TD19).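 Further: reported value is the mean percent inhibition of NEK9.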
T7 sequence (whole entry): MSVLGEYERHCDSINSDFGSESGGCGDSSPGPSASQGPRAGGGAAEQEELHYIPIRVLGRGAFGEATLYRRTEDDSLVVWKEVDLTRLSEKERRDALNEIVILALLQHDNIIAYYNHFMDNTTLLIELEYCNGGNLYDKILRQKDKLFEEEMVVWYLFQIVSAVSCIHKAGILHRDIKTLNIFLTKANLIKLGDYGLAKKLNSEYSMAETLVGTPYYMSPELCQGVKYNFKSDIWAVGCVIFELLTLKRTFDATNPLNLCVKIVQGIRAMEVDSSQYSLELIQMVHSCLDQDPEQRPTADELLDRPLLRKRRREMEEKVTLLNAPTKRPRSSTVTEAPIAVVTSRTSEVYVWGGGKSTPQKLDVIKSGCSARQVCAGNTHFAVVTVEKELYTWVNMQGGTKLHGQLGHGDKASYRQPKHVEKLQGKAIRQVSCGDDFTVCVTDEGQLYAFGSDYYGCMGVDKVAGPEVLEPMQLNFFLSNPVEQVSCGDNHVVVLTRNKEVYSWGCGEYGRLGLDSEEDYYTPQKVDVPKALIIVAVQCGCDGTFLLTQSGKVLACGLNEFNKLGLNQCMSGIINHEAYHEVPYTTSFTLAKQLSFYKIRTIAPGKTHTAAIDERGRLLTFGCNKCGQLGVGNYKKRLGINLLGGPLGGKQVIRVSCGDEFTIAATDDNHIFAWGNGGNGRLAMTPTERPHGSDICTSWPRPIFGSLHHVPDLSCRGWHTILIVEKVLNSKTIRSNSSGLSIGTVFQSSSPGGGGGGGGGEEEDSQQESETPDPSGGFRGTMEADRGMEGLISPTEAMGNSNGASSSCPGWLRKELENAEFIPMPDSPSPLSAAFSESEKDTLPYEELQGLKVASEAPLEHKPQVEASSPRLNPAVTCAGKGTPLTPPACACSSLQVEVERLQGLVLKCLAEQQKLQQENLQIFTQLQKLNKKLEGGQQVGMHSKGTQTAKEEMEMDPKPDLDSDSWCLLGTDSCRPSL
To be noted: at 0.1 µM.

Casein kinase II subunit alpha (Homo sapiens), sequence (P68400 whole entry, looked up): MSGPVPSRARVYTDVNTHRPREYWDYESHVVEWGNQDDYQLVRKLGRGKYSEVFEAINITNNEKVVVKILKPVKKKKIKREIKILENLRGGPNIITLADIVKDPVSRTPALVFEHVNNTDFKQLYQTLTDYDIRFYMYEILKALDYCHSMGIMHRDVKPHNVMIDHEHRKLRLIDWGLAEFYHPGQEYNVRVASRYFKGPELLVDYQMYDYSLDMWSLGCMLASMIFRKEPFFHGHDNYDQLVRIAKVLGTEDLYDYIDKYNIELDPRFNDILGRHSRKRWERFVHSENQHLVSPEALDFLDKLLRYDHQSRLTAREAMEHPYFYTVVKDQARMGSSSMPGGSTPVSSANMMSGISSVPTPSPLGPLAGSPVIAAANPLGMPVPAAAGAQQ
Serine/threonine-protein kinase Nek7 (Homo sapiens), sequence (Q8TDX7 whole entry, looked up): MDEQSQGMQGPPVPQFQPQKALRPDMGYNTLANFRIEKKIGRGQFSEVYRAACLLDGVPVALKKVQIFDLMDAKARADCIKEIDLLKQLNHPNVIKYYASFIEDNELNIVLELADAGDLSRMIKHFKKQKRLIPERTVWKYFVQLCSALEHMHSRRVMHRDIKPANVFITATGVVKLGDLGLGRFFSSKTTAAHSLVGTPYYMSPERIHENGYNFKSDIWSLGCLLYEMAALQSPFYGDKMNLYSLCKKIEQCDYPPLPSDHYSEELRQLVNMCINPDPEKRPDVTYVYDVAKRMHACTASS
Serine/threonine-protein kinase Nek6 (Homo sapiens), sequence (Q9HC98 whole entry): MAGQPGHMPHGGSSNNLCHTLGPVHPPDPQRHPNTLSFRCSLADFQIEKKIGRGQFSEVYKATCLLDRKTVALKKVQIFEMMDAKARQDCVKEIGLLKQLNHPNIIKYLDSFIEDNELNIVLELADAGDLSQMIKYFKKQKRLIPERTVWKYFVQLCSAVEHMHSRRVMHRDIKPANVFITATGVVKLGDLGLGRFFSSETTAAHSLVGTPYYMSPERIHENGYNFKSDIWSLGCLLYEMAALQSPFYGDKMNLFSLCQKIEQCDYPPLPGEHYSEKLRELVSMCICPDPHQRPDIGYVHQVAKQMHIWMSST
Sphingosine kinase 1 (Homo sapiens), sequence (Q9NYA1 whole entry): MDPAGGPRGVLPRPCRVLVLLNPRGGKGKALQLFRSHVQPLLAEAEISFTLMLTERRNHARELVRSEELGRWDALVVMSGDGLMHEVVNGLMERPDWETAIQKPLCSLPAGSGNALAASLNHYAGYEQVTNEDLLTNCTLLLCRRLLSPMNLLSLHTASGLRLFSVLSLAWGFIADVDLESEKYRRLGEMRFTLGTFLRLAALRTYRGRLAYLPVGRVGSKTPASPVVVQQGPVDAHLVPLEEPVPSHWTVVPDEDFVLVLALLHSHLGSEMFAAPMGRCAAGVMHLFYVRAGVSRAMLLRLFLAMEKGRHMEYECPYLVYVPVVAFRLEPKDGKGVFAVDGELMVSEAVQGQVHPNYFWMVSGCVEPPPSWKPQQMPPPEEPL

Regarding `Fc1ccc(Nc2nccc(-c3c(-c4ccc(C(F)(F)F)cc4)nn4ncccc34)n2)cc1F`, the inhibition in test [1] was -1.66%; in test [2], -0.99%; in test [3], -0.13%; in test [4], 2.02%; in [5], 1.28%; in [6], 9.17%. Besides, the inhibition in [7] is 4.1%; in test [8], 5.58%; in [9] it was 3.19%; in test [10], 2.59%; in [11], 4.2%; in test [12], 1.24%. Further, the inhibition in [13] was 1.72%; in [14], 4.93%; in test [15], 4.4%; in test [16], -0.59%; in test [17], 0.48%; in test [18], 3.33%. The results for the inhibition in test [19] and in [20] were 2.76% and 4.79%, respectively.

For the origin of these results see ChEMBL document CHEMBL1961873, “Compounds: GSK PKIS; Assays: Nanosyn kinase panel” (2012).
